Assay outcomes (PubChem BioAssay)
NCF1 inh: blocks human p47phox regulatory protein of NADPH oxidases. P14598. p47phox/p22phox peptide binding, fluorescence polarization, 2 h. inhibition, % at 24.7 µM. 220,000 tested, 0.53% active;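 further: 0% = p47phox with labelled peptide and 100% = labelled peptide alone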
eIF4E-4G inh: eIF4E/eIF4G interaction inhibition in translation initiation; P63073+Q04637; TR-FRET eIF4E-eIF4GI(517-606) binding, 2 h; inhibition, % at 21.7 µM; 220,000 tested, 0.37% active; AID 782;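 further: 0% = full FRET control wells and 100% = background wells lacking eIF4GI fragment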
SUMO HTRF inh: inhibitors of human SUMOylation (UBC9); HTRF SUMOylation assay, SAE1/SAE2 + UBC9, in vitro; inhibition, % at 35 µM; 290,000 tested, 0.36% active; in the data active means inhibition above about 50%, passing the limit was not always enough
14-3-3 Bad PPI: disrupts binding of bovine 14-3-3 zeta to phospho-Bad peptide | AID 781 | TR-FRET 14-3-3zeta/Dy647-pBad peptide displacement, 1 h | inhibition, % at 21.7 µM | 220,000 tested, 0.71% active;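 active means inhibition above about 70%, limit read from the data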;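 further: 0% = full 14-3-3 plus peptide FRET controls and 100% = background without 14-3-3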
* marks the source's active call; other numbers are inactive results; . = no result shown; [ ] = another dose, or the depositor's remark. An excerpt weighted towards active compounds, which were near 1.3% of everything screened.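 How the source made its calls, unless noted: active means inhibition above about 30% (limit read from the data); inactive means the rest.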

SMILES	NCF1 inh	eIF4E-4G inh	SUMO HTRF inh	14-3-3 Bad PPI
CN(Cc1ccccc1)C(=O)C1CCCN(Cc2ccc(Cl)cc2)C1 (configuration not stated)	0.6	7.2	-2.7	75.6*
O=C(NC1=NCCS1)c1ccc(Cl)c(Cl)c1	.	.	7.2	.
Cc1nn(-c2ccccc2[N+](=O)[O-])c(=O)c2ccccc12	.	1.7	23.9	-2.4
CCC1(c2ccccc2)NC(=S)N(c2ccc(C)c(C)c2)N1 (configuration not stated)	-12.6	51.8*	21.0	-2.3
CC[n+]1cc(-c2ccccc2)nc(N2CCOCC2)n1	39.2*	30.0	-2.0	81.8*[fluorescence artefact?]
CN1CCN(S(=O)(=O)c2ccc(N3CCN(S(=O)(=O)/C=C/c4ccccc4)CC3)nc2)CC1	39.7*	4.7	5.3	71.6*
CCCc1cc(=O)oc2cc(OCC(=O)NCC3CCC(C(=O)O)CC3)ccc12 (configuration not stated)	.	.	-8.7	.
COc1cccc(N2CCN(C3C4CC5CC(C4)CC3C5)CC2)c1 (configuration not stated)	-15.6	0.9	15.0	87.8*
COc1ccc(Nc2nc(C)c3ccccc3n2)cc1	1.1	11.9	5.5	92.8*
Cc1ccc(NC(=O)Cn2cccc2)cc1C	-5.5	-0.2	21.6	-2.8
O=C(CCl)N1CCN(S(=O)(=O)c2ccc3ccccc3c2)CC1	.	.	8.9	.
COc1ccc(N(C(=O)Cc2cccs2)C(C(=O)NC2CCCCC2)c2cccn2C)cc1 (configuration not stated)	-6.0	-3.4	1.1	90.2*
O=C1c2ccc(-c3ccc4c(c3)C(=O)N(CCCO)C4=O)cc2C(=O)N1CCCO	-11.7	1.5	8.0	6.0
COc1ccc2nc(C)cc(SCC(=O)N/N=C/c3c(OC)ccc4ccccc34)c2c1	42.2*	19.0	-2.9	95.8*[fluorescence artefact?]
CCOC(=O)C(C)Sc1ccc2nnc(-c3ccc(F)cc3)n2n1 (configuration not stated)	-0.6	50.8*	16.9	-4.0
Cc1ccc(NC(=S)N/C(=N/S(=O)(=O)c2ccccc2)c2ccccc2)cc1	164.1*	0.6	14.6	-7.9
CCN1C(=O)/C(=C/c2nc3ccccc3c(=O)n2-c2ccc(C)cc2)c2ccccc21	-13.4	-1.2	-3.9	11.0
COc1ccc(/C=N/NC(=O)CN(C2=NS(=O)(=O)c3ccccc32)c2ccccc2)cc1	30.6*	5.1	14.7	8.8
CC1(C)CC(=O)C=C(Nc2ccc([N+](=O)[O-])cc2)C1	.	.	-3.1	.
CCC(C)(C)c1ccc(OCCCC[n+]2cccc(C)c2C)c(C(C)(C)CC)c1	49.2*	10.6	19.9	9.3
COc1ccc(CN2CCCC(C(=O)N3CCc4ccccc4C3)C2)cc1OC (configuration not stated)	.	.	12.4	.
Cn1c(-c2ccc(Br)cc2)cnc1NCc1cccnc1	-9.7	7.7	-19.3	79.0*
CCc1nc(OCCN(CC)CC)c2oc3ccccc3c2n1	1.3	9.9	13.3	79.7*
O=C(COC(=O)c1cc(NS(=O)(=O)c2cccs2)ccc1O)Nc1cc(Cl)ccc1Cl	-4.0	8.2	68.6*	-10.6
COc1ccc(OC)c(NC(=O)C2C3CCC(O3)C2C(=O)O)c1 (configuration not stated)	53.0*	5.0	4.5	-3.3
SMILES	NCF1 inh	eIF4E-4G inh	SUMO HTRF inh	14-3-3 Bad PPI
Nc1cc([N+](=O)[O-])ccc1O	1.6	15.8	-8.7	17.1
CCc1ccccc1NC(=O)CSc1ccsc1[N+](=O)[O-]	-1.6	8.4	14.0	-5.3
CC(=O)Nc1ccc(C(=O)N(C)c2ccccc2)cc1	-1.8	2.9	11.1	13.4
COc1cc(NC(=O)C(C)C)ccc1NC(=O)c1ccco1	124.7*	5.9	29.4	-1.9
CC1=C(C#N)C(=O)NC(=O)/C1=C\c1ccc(-c2ccc(C)cc2[N+](=O)[O-])o1	-6.0	32.6*	.	47.9
O=C(NC(=S)NCC1CCCO1)c1ccc([N+](=O)[O-])cc1 (configuration not stated)	2.3	-5.5	-3.9	-12.8
CC1=C(C(=O)Nc2ccccc2)C(c2ccc(C)o2)n2c(s/c(=C\c3ccco3)c2=O)=N1 (configuration not stated)	-31.5	1.8	71.8*	4.2
CCCCOC(=O)c1ccc(NC(=O)c2c(OC)cccc2OC)cc1	37.5*	1.7	3.3	0.9
N#Cc1c(N)n(-c2cccc(C(=O)O)c2)c2nc3ccccc3nc12	-35.0	-0.7	59.8*	10.2
COc1ccc(CCN(C)C(=S)Nc2cccc(C)c2)cc1OC	.	.	9.4	.
CC12CS(=O)(=O)CC1SC(=S)N2Cc1ccccc1 (configuration not stated)	-5.6	-2.1	-1.0	-17.5
O=C(O)C1CCN(C(=O)COc2ccc3c(c2)oc(=O)c2ccccc23)CC1	.	.	20.3	.
CNC(=S)N/N=C/c1cc(Br)cc(Br)c1O	-34.2	2.7	10.2	-4.6
COc1cc2cccc(OC)c(=O)c2c(O)c1OC	-1.4	8.3	7.7	-14.4
CCOc1ccc(CCNS(=O)(=O)c2ccc(-c3ccc(=O)[nH]n3)o2)cc1OCC	.	.	1.6	.
CCN(CC)Cc1c(O)ccc2c(=O)c(Oc3ccccc3OC)coc12	-7.3	0.8	52.2*	9.6
N#Cc1nc(COc2ccc(F)cc2)oc1N1CCC(Cc2ccccc2)CC1	50.3*	3.1	31.9	10.1
CCOC(=O)N1CCC(N2CCN(S(=O)(=O)c3ccc4ccccc4c3)CC2)CC1	0.4	-5.2	-4.1	70.5*
O=C(O)CCN1C(=O)c2ccc(NC(=O)C(c3ccccc3)c3ccccc3)cc2C1=O	-22.8	70.7*	44.4	-0.9
COc1ccc(-c2cc(C(F)(F)F)n3ncc(C(=O)NCc4ccco4)c3n2)cc1	2.4	-18.3	63.7*	-5.8
Cn1cc(/C=C/C(=O)c2ccccc2)c2ccccc21	-11.1	3.3	-7.7	90.5*
CCOC(=O)Cc1csc(/N=C/c2c(O)n(-c3ccc(C)cc3C)c(=O)c3ccccc23)n1	-93.8	10.1	24.0	-8.5
CCCCCCn1ccc(=N)cc1	-16.7	13.7	9.1	4.2
COc1ccc(C(C)=O)cc1COC(=O)c1cnc(Cl)c(Cl)c1	-7.4	-0.2	-9.6	2.1
CCOc1cc(/C=N/NC(=O)c2ccc(NC(=O)C3CC3)cc2)ccc1O	.	.	3.4	.
SMILES	NCF1 inh	eIF4E-4G inh	SUMO HTRF inh	14-3-3 Bad PPI
COc1cc(-c2noc(-c3ccccc3C(=O)NCc3ccco3)n2)cc(OC)c1OC	41.9*	-3.5	7.1	-10.0
COc1ccc(CN(CCN2CCOCC2)C(=O)c2c(F)cccc2F)cc1OC	-9.7	-2.5	1.8	80.0*
CCOc1ccc(NC(=O)CN(C)Cc2cc(=O)n3c(-c4ccccc4)csc3n2)cc1OCC	-9.7	6.8	11.7	-17.3
O=C(NN1C(=O)c2ccccc2NC1c1ccccn1)c1ccc([N+](=O)[O-])cc1 (configuration not stated)	-13.4	2.5	4.4	20.6
COc1ccc(/C=C(\C#N)C(=O)Nc2cc(C)c(Cl)cc2OC)cc1O	-26.6	16.2	29.2	63.8
CCOc1ccc(CCNS(=O)(=O)c2cnc[nH]2)cc1OCC	61.9*	-3.1	3.5	3.2
COc1cc(C(=O)Nc2cc(-c3nc4cc(C)ccc4o3)ccc2C)cc(OC)c1OC	-52.0	-1.6	43.6	78.6*
COc1ccccc1NC(=S)N1CCn2cccc2C1c1cccnc1 (configuration not stated)	2.7	-4.1	5.9	-10.0
Cc1cc(NS(=O)(=O)c2ccc(Cl)cc2)nn1CC(=O)NCc1ccco1	55.3*	-2.0	0.6	1.1
